Compound activity (PubChem)
In the library only some 0.9% were active in any assay of this set; here they are far more common.
BJeLR viability: BJeLR cell viability loss, primary screen, luminescence, CellTiterGlo ATP. BJeLR fibroblasts viability, 48 h; HRASV12, hTERT and SV40 LT/ST transformed. viability loss activity score, % (concentration not given with the values). 30,000 compounds, 0.64% hits. AID 2275, 2010; in the data active = viability loss activity score above about 50%;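 note: higher score means fewer live cells and less ATP luminescence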
A1 inh: inducers of caspase activity in MEF A1-2A-BIM cells, primary screen, A1 inhibitor project, cell-based, CaspaseGlo luminescence; caspase activation, % (concentration not given with the values); AID 2241, 2010; 21,000 compounds, 0.51% hits; caspase-Glo luminescence, 3 h; percent of clofoctol signal, DMSO as zero;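 active = most replicate scores above 10, or exactly half above 10 with mean activity above 10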;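 note: effector caspase 3 and 7 activity cleaving a DEVD luciferin substrate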
* hit, by the source's call.

`Cc1ccc(C2CC(c3cccs3)=NN2C(=O)CSc2ncnc3ccccc23)cc1` (stereo not given) gave BJeLR viability -35.
CC(C)NC(=O)c1cc(-c2ccc(Cl)cc2)on1 was read as BJeLR viability 0.
Screening COc1ccc(CNC(=O)CCn2c(=O)c3sccc3n(CC(=O)N3CCCCC3C)c2=O)cc1 (stereo not given) returned BJeLR viability -4.
Cc1ccc(C(=O)c2oc3ccccc3c2NC(=O)c2ccco2)cc1 was read as BJeLR viability 4.
CN(CC(=O)NCc1ccccc1)S(=O)(=O)c1ccc2c(c1)c(=O)n(C)c(=O)n2C was read as BJeLR viability -1.
Screening CC(=O)N[C@H]1[C@H](O[C@H]2CC[C@@]3(C)C(CC[C@]4(C)C3CC=C3[C@@H]5CC(C)(C)CC[C@]5(C(=O)OC5OCC(O)C(O)C5O)C(O)C[C@]34C)C2(C)C)O[C@H](COC2OCC(O)C(OC3OCC(O)C(O)C3O)C2O)[C@@H](O[C@@H]2O[C@@H](C)[C@H](O)[C@@H](O)[C@H]2O[C@@H]2O[C@@H](C)[C@H](O)[C@@H](O)[C@H]2O)[C@@H]1O (stereo not given in full) returned BJeLR viability 1 and A1 inh 35*.
Screening Cc1cc(C)cc(NC(=O)CN2C(=O)CCc3ccccc32)c1 returned BJeLR viability 0 and A1 inh 11*.
CC1=NNC(=O)/C1=C\c1cn(-c2ccccc2)nc1-c1ccc(F)cc1 was read as BJeLR viability 88* and A1 inh 96*.
`COc1ccc(OC)c(S(=O)(=O)N2CC(C)OC(C)C2)c1` (stereo not given) gave BJeLR viability -5.
O=C(Nc1ccccc1C(=O)N1CCCC1)C(c1ccccc1)c1ccccc1 was read as BJeLR viability -1.
CN(C)CCNC(=O)c1cc2c(s1)-c1ccc(Cl)cc1SC2 was read as BJeLR viability 123* and A1 inh 39*.
Screening CC1(C)CC[C@]2(C(=O)O[C@@H]3O[C@H](CO)[C@@H](O)[C@H](O)[C@H]3O)CC[C@]3(C)C(=CCC4[C@@]5(C)CC[C@H](O[C@@H]6O[C@H](C(=O)O)[C@@H](O[C@@H]7O[C@H](CO)[C@@H](O)[C@H](O)[C@H]7O)[C@H](O)[C@H]6O)C(C)(C)C5CC[C@]43C)C2C1 (stereo not given in full) returned BJeLR viability 2 and A1 inh 0.
Cc1[nH]c2ccccc2c1C(c1ccccc1)N1CCN(C)CC1 (stereo not given) was read as BJeLR viability 40 and A1 inh 66*.
`Cc1cc(C)n(-c2ccc(Cl)c(C(=O)OCc3ccccc3)c2)n1` gave BJeLR viability -1 and A1 inh 1.
CC1c2nc3ccccc3n2C(CC(=O)NCc2ccc(Cl)cc2)C(=O)N1Cc1ccccc1 (stereo not given) was read as BJeLR viability -2.
`CCOC(=O)c1ccc(CC2SC(=Nc3ccc(CC)cc3)NC2=O)cc1` (stereo not given) gave BJeLR viability 2.
CC1OC(OC2C(CO)OC(OC(=O)[C@]34CCC(C)(C)CC3C3=CCC5[C@@]6(C)CC[C@H](OC7OC(C)C(OC8OCC(O)(COC9OCC(O)C(OC%10OCC(OC%11OCC(O)(CO)C%11O)C(O)C%10O)C9O)C8O)C(O)C7O)C(C)(C)C6CC[C@@]5(C)[C@]3(C)CC4)C(O)C2O)C(O)C(O)C1O (stereo not given in full) was read as BJeLR viability 4 and A1 inh 12*.
For O=C(Nc1cccc(-c2cn3cccnc3n2)c1)c1ccccc1C(F)(F)F the results were BJeLR viability -1.
`Cc1cc(Br)ccc1NCc1ccc2c(c1)OCO2` gave BJeLR viability -5 and A1 inh -2.
`CCc1ccc(N(CC)C(=O)c2cc3c(=O)n(CC)c4ccccc4c3s2)cc1` gave BJeLR viability -3.
Screening CC1(C)CC[C@@]2(C(=O)O[C@@H]3O[C@H](CO)[C@@H](O)[C@H](O)[C@H]3O)C(C1)C1=CCC3[C@@]4(C)CC[C@@H](O[C@@H]5O[C@H](CO)[C@@H](O)[C@H](O)[C@H]5O[C@@H]5O[C@H](CO)[C@@H](O)[C@H](O)[C@H]5O)C(C)(C)C4CC[C@@]3(C)[C@]1(C)C[C@H]2O (stereo not given in full) returned BJeLR viability -4 and A1 inh 0.
Screening c1ccc(-c2nc(C34CC5CC(CC(C5)C3)C4)cs2)cc1 returned BJeLR viability 13 and A1 inh -1.
`C/C=C(/C)C(=O)O[C@H]1[C@H](OC(=O)/C(C)=C\C)[C@]2(CO)[C@H](O)C[C@]3(C)C(=CCC4[C@@]5(C)CC[C@H](OC6OC(C(=O)O)C(O)C(OC7OC(C)C(O)C(OC8OC(CO)C(O)C(O)C8O)C7O)C6O)C(C)(C)C5CC[C@]43C)[C@@H]2CC1(C)C` (stereo not given in full) gave BJeLR viability 125* and A1 inh -4.
`O=C(/C=c1\[nH]/c(=C/c2ccc(F)cc2)c(=O)[nH]c1=O)c1ccccc1` gave BJeLR viability 70* and A1 inh 12*.
For COc1cc(CC(C)C(C)Cc2ccc(O)c(OC)c2)ccc1O (stereo not given) the results were BJeLR viability 118* and A1 inh 8.
`N#CC(C(=O)c1cccc(C(F)(F)F)c1)=C1SCCCCS1` gave BJeLR viability -9 and A1 inh 0.
For COc1cc2c(c(OC)c1OC)-c1cc3c(cc1C[C@H]1C(=O)OC[C@@H]1C2)OCO3 the results were BJeLR viability 42 and A1 inh 1.
For O=C1c2ccccc2-[n+]2ccc3c([nH]c4ccccc43)c21 the results were BJeLR viability 130* and A1 inh -1.
`CC(C)n1c2ccccc2c2nnc(SCCCC(=O)c3ccc(F)cc3)nc21` gave BJeLR viability 7 and A1 inh -1.
CCOC(=O)CCc1c(C)c(C#N)c2nc3ccccc3n2c1Cl was read as BJeLR viability 88*.
Screening C=CCN(C(=O)CSc1nc2c(sc3ccccc32)c(=O)n1Cc1cccnc1)c1ccccc1 returned BJeLR viability -5 and A1 inh -1.
Screening COc1c(O[C@@H]2O[C@H](CO)[C@@H](O)[C@H](O)[C@H]2O)cc2c(c1OC)-c1ccc(SC)c(=O)cc1C(NC(C)=O)CC2 (stereo not given in full) returned BJeLR viability -5 and A1 inh -1.
`CC(C)c1ccc(NC(=O)C2CCC(CNS(=O)(=O)c3cccc4nsnc34)CC2)cc1` (stereo not given) gave BJeLR viability 10.
For C=C1C(=O)O[C@H]2C3=C(C)CCC[C@]3(C)C(=O)C[C@@H]12 the results were BJeLR viability 53* and A1 inh -1.
O=C(CSc1ccc(F)cc1Cl)C12CC3CC(CC(C3)C1)C2 was read as BJeLR viability -3 and A1 inh 0.
CCOc1ccc(C(=O)Nc2cc(C)ccn2)cc1 was read as BJeLR viability 90* and A1 inh -7.
CN1CCN(S(=O)(=O)c2ccc(Br)cc2)CC1 was read as BJeLR viability 9 and A1 inh 0.
COc1ccc(CCNC(=O)CSc2cc(Cl)nc3ccc(C)cc23)cc1OC was read as BJeLR viability 7.
For CCN1CNC(=S)N(c2ccccc2)C1 the results were BJeLR viability 4 and A1 inh 0.
`CC(C)CNC(=O)NC1(C(F)(F)F)Oc2ccc(Cl)cc2O1` (stereo not given) gave BJeLR viability -5.
CCOC(=O)c1ccc(NC(=O)CSc2nccn2-c2cccc(C)c2C)cc1 was read as BJeLR viability -5.
`C/C=C(\C)C(=O)OC1C(OC(=O)/C=C(/C)CC(=O)O)C2(CO)C(O)CC3(C)C(=CCC4C5(C)CCC(OC6OC(C(=O)O)C(O)C(OC7OC(C)C(O)C(OC8OC(CO)C(O)C(O)C8O)C7O)C6O)C(C)(C)C5CCC43C)C2CC1(C)C` (stereo not given) gave BJeLR viability 67* and A1 inh -3.
CC(O)(C(=O)Nc1ccc(S(=O)(=O)c2ccccc2)cc1)C(F)(F)F (stereo not given) was read as BJeLR viability 7 and A1 inh 0.
CCOc1ccc2nc(-c3nc4ccccc4s3)sc2c1 was read as BJeLR viability 17.
`CC(C)CNC(=O)C1CCN(C(=O)c2ccc(F)cc2)CC1` gave BJeLR viability -6 and A1 inh 1.
Screening Cc1ccc2oc(=O)c3cnn(CC(=O)NCC4(c5ccccc5)CCCC4)c3c2c1 returned BJeLR viability -4.
`CC(C)CNc1cc(Cl)c2noc3c2c1C(=O)c1ccccc1-3` gave BJeLR viability 11.
Screening Cc1ccc(Nc2nnc(-c3ccc(C)c(S(=O)(=O)NCC4CCCO4)c3)c3ccccc23)cc1 (stereo not given) returned BJeLR viability 5 and A1 inh 1.
CCN(CC)C(=O)Cc1ccc(Br)cc1 was read as BJeLR viability 3 and A1 inh 0.
